Results as given in ChEMBL document CHEMBL3433997, “St. Jude Leishmania screening dataset” (2016).

Assays:
Assay type in all cases: functional
[1] = target: Solute carrier family 2, facilitated glucose transporter member 1 (Homo sapiens) (UniProt P11166); experiment: ST_JUDE_LEISH: Cytotoxicity at 2uM final concentration against transgenic Leishmania Mexicana promastigotes LmGLUT1 that are glucose transport deficient and complemented with the human glucose transporter GLUT1. Activity is measured by DNA content using SYBR green in vitro
[2] = target: Hexose transporter 1 (Plasmodium falciparum) (UniProt O97467); experiment: ST_JUDE_LEISH: Cytotoxicity at 2uM final concentration against transgenic Leishmania Mexicana promastigotes LmPfHT that are glucose transport deficient and complemented with the Plasmodium falciparum hexose transporter. Activity is measured by DNA content using SYBR green in vitro
[3] = target: Glucose transporter (Leishmania mexicana) (UniProt O61059); experiment: ST_JUDE_LEISH: Cytotoxicity at 2uM final concentration against transgenic Leishmania Mexicana promastigotes LmGT2 that are glucose transport deficient and complemented with the L. Mexicana glucose transporter 2. Activity is measured by DNA content using SYBR green in vitro

Solute carrier family 2, facilitated glucose transporter member 1 (Homo sapiens), sequence (P11166 whole entry): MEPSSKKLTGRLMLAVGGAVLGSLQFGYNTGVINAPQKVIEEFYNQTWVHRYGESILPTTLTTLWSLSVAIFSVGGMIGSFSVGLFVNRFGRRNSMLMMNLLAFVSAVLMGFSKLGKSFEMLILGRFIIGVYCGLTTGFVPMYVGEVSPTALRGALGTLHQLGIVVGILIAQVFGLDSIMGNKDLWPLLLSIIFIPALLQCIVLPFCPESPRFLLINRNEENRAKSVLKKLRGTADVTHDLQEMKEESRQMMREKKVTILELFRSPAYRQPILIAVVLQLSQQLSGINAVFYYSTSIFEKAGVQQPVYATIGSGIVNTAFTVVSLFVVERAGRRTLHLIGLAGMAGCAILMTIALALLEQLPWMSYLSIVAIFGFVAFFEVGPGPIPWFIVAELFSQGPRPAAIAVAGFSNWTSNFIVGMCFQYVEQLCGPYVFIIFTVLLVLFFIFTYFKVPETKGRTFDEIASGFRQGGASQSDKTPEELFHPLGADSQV

## O=C(O)c1ccc(-c2c[nH]c3ncc(-c4ccc(Cl)cc4)cc23)cc1
[1]
  inhibition: 0.12%
[2]
  inhibition: -0.34%
[3]
  inhibition: -0.05%

## CCOc1cc(O)c(-c2nc(N)ncc2-c2ccc3c(c2)OCCO3)cc1CC
[1]
  inhibition: 9.25%
[2]
  inhibition: 11%
[3]
  inhibition: 4.66%

## COc1ccc2nc(C)cc(Nc3ccc(N4CCN(C)CC4)cc3)c2c1
[1]
  inhibition: 0.93%
[2]
  inhibition: 2.03%
[3]
  inhibition: 0.99%

## Cc1cccc2nc(-c3cccc(-c4cccc(NC(=O)Nc5ccc(F)c(F)c5F)c4)c3)[nH]c12
[1]
  inhibition: 1.75%
[2]
  inhibition: 2.51%
[3]
  inhibition: 2.44%

## COc1ccc(CNC2CCN(C)CC2)cc1-c1ccc(S(=O)(=O)NCc2ccccc2)cc1
[1]
  inhibition: 3.88%
[2]
  inhibition: 4.24%
[3]
  inhibition: 5.02%

## O=C(Nc1ccc(OC2CCN(Cc3ccc(F)cc3)C2)c(Cl)c1)c1ccco1 (configuration not stated)
[1]
  inhibition: 3.67%
[2]
  inhibition: 3.44%
[3]
  inhibition: 3.01%

## COc1ccc2[nH]ccc(=NN=Cc3ccncc3)c2c1
[1]
  inhibition: 3.57%
[2]
  inhibition: 3.95%
[3]
  inhibition: 3.39%

## N=C(N)NC(=O)Nc1cc(F)c(Cl)c(Br)c1
[1]
  inhibition: 3.49%
[2]
  inhibition: 4.05%
[3]
  inhibition: -2.83%

## CCN(Cc1cccc2ccccc12)c1ccc2nc(N)nc(N)c2c1
[1]
  inhibition: 97.2%
[2]
  inhibition: 99%
[3]
  inhibition: 84%

## C=CCNC(CCCCC)c1ccc(OCCOc2ccc(C(CCCCC)NCC=C)cc2)cc1 (configuration not stated)
[1]
  inhibition: 0.79%
[2]
  inhibition: 11.9%
[3]
  inhibition: 3.03%

## CCc1c[nH]c2c(N3CCCS3(=O)=O)cc(C(=O)N[C@@H](Cc3ccccc3)[C@H](O)CNC(C)(C)c3cccc(C(F)(F)F)c3)cc12
[1]
  inhibition: -0.71%
[2]
  inhibition: 0.86%
[3]
  inhibition: 0.6%

## Nc1nccc2ccc(-c3cccc(O)c3)cc12
[1]
  inhibition: 7.38%
[2]
  inhibition: 6.21%
[3]
  inhibition: 4.01%

## COc1ccc(Nc2nccc(N3CCC(NC(=O)Nc4ccc5c(c4)OCO5)C3)n2)cc1 (configuration not stated)
[1]
  inhibition: 0.18%
[2]
  inhibition: 1.7%
[3]
  inhibition: 1.21%

## OC1CCCN(Cc2cccc(-c3ccc(-c4nc5cc(F)ccc5[nH]4)cc3)c2)C1 (configuration not stated)
[1]
  inhibition: 4.24%
[2]
  inhibition: 3.92%
[3]
  inhibition: 4.6%
